Measured values published in the supplement of paper PMC8728848.
The full list was thinned out, with the strongest signals kept by preference.

Columns and labels:
Assay in all cases: glycan array binding signal (z-score within array); higher = stronger binding
Conditions in all cases: glycan notation: IUPAC condensed, linker removed
[1] = molecular target: Fuc(a1-2)Gal(b1-3)[Fuc(a1-4)]GlcNAc
How it was run: (§1)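 Glycan array data were curated from 3228 arrays in the Consortium for Functional Glycomics database and kept only where the protein sequence was available. Glycan names were converted to IUPAC-condensed notation, and columns mapping to the same glycan were averaged. The binding signal is a within-array Z-score, averaged across arrays of the same protein sequence at different concentrations or buffers and across linkers. Negative Z-scores can be read as non-binding.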

Fuc(a1-2)[Gal(a1-3)]Gal = molecular target: Fuc(a1-2)[Gal(a1-3)]Gal
How it was run: as §1

[2] = molecular target: Fuc(a1-2)[Gal(a1-3)]Gal(b1-4)Glc
How it was run: as §1

[3] = molecular target: Fuc(a1-2)[GalNAc(a1-3)]Gal(b1-3)GalNAc(a1-3)[Fuc(a1-2)]Gal(b1-4)GlcNAc
How it was run: as §1

[4] = molecular target: Fuc(a1-2)[GalNAc(a1-3)]Gal(b1-3)GalNAc(b1-3)Gal(a1-4)Gal(b1-4)Glc
How it was run: as §1

[5] = molecular target: Fuc(a1-2)[GalNAc(a1-3)]Gal(b1-3)GlcNAc(b1-2)Man(a1-3)[Fuc(a1-2)[GalNAc(a1-3)]Gal(b1-3)GlcNAc(b1-2)Man(a1-6)]Man(b1-4)GlcNAc(b1-4)[Fuc(a1-6)]GlcNAc
How it was run: as §1

[6] = molecular target: Fuc(a1-2)[GalNAc(a1-3)]Gal(b1-4)GlcNAc(b1-6)GalNAc
How it was run: as §1

Gal(a1-3)Gal(b1-3)GlcNAc = molecular target: Gal(a1-3)Gal(b1-3)GlcNAc
How it was run: as §1

Gal(a1-3)Gal(b1-4)Glc = molecular target: Gal(a1-3)Gal(b1-4)Glc
How it was run: as §1

[7] = molecular target: Gal(a1-3)Gal(b1-4)GlcNAc(b1-2)Man(a1-3)[Gal(a1-3)Gal(b1-4)GlcNAc(b1-2)Man(a1-6)]Man(b1-4)GlcNAc(b1-4)GlcNAc
How it was run: as §1

[8] = molecular target: Gal(a1-3)Gal(b1-4)[Fuc(a1-3)]GlcNAc(b1-2)Man(a1-3)[Gal(a1-3)Gal(b1-4)[Fuc(a1-3)]GlcNAc(b1-2)Man(a1-6)]Man(b1-4)GlcNAc(b1-4)GlcNAc
How it was run: as §1

Gal(a1-3)GalNAc = molecular target: Gal(a1-3)GalNAc
How it was run: as §1

[9] = molecular target: Gal(a1-3)[Gal(a1-4)]Gal(b1-4)GlcNAc
How it was run: as §1

[10] = molecular target: Gal(a1-4)Gal(b1-4)GlcNAc(b1-2)Man(a1-3)[Gal(a1-4)Gal(b1-4)GlcNAc(b1-2)Man(a1-6)]Man(b1-4)GlcNAc(b1-4)GlcNAc
How it was run: as §1

[11] = molecular target: Gal(a1-4)Gal(b1-4)GlcNAc(b1-3)Gal(b1-4)Glc
How it was run: as §1

Gal(b1-3)Gal(b1-4)GlcNAc = molecular target: Gal(b1-3)Gal(b1-4)GlcNAc
How it was run: as §1

Gal(b1-3)GlcNAc = molecular target: Gal(b1-3)GlcNAc
How it was run: as §1

[12] = molecular target: Gal(b1-3)GlcNAc(b1-3)Gal(b1-4)GlcNAc
How it was run: as §1

[13] = molecular target: Gal(b1-3)GlcNAc(b1-3)Gal(b1-4)[Fuc(a1-3)]GlcNAc(b1-6)[Gal(b1-3)GlcNAc(b1-3)]Gal(b1-4)Glc
How it was run: as §1

[14] = molecular target: Gal(b1-3)[Fuc(a1-4)]GlcNAc(b1-2)Man(a1-3)[Gal(b1-3)[Fuc(a1-4)]GlcNAc(b1-2)Man(a1-6)]Man(b1-4)GlcNAc(b1-4)[Fuc(a1-6)]GlcNAc
How it was run: as §1

Gal(b1-4)Glc6S = molecular target: Gal(b1-4)Glc6S
How it was run: as §1

[15] = molecular target: Gal(b1-4)GlcNAc(a1-6)Gal(b1-4)GlcNAc
How it was run: as §1

[16] = molecular target: Gal(b1-4)GlcNAc(b1-2)Man(a1-3)[Gal(b1-4)GlcNAc(b1-2)Man(a1-6)]Man(b1-4)GlcNAc(b1-4)GlcNAc
How it was run: as §1

[17] = molecular target: Gal(b1-4)GlcNAc(b1-2)[Gal(b1-4)GlcNAc(b1-4)]Man(a1-3)[Gal(b1-4)GlcNAc(b1-2)[Gal(b1-4)GlcNAc(b1-6)]Man(a1-6)]Man(b1-4)GlcNAc(b1-4)GlcNAc
How it was run: as §1

[18] = molecular target: Gal(b1-4)GlcNAc(b1-3)Gal(b1-3)GalNAc
How it was run: as §1

[19] = molecular target: Gal(b1-4)GlcNAc(b1-3)Gal(b1-4)GlcNAc(b1-2)Man(a1-3)[Gal(b1-4)GlcNAc(b1-3)Gal(b1-4)GlcNAc(b1-2)Man(a1-6)]Man(b1-4)GlcNAc(b1-4)GlcNAc
How it was run: as §1

[20] = molecular target: Gal(b1-4)GlcNAc(b1-3)Gal(b1-4)GlcNAc(b1-2)[Gal(b1-4)GlcNAc(b1-3)Gal(b1-4)GlcNAc(b1-6)]Man(a1-6)[Gal(b1-4)GlcNAc(b1-3)Gal(b1-4)GlcNAc(b1-2)Man(a1-3)]Man(b1-4)GlcNAc(b1-4)[Fuc(a1-6)]GlcNAc
How it was run: as §1

B1: PX14375C-bth-509-28-509 (Bacteroides thetaiotaomicron) (protein)
chain: RSPQGQFTEDDNPNALVNGKIYNVYTMMRSFDITAGTPAIAIHYLRSEDSEKGSIPSDGSDVAEMYDDFLYTPTNGLLGSYWGKNYAIIYQCNDILDAIAEKETAGQTETEDIINKGEASFFRAYCYFNLVRAFGEVPLVTYKINDASEANIPKTTADKIYEQIDTDLKTAEESLPETWSTEYTGRLTWGAARSLHARTYMMRSDWDNMYKASTDVINKGLYNLKTPYNEIFTDDGENSGGSIFELQCTATAALPQSDVIGSQFCEVQGVRGAGQWDLGWGWHMATQLMADAYETGDPRKNATLLYFRKTDDEPITPENTNEPYGESPISPAMGAYFNKKAYTDPALRKEYTNKGFWVNIRLIRYSDVVLMAAEAANEKNIPGEAVDYLEMVRARARGTNTNILPKITTNDQGELREAIRHERRVELGLEPDRFYDLVRWGIASEVLHAAGKVNYQDKNALLPLPQSEIDKSKGVLVQNPDY
- glycan array binding signal (z-score) [1]: -0.397
- glycan array binding signal (z-score) (Fuc(a1-2)[Gal(a1-3)]Gal): -0.193
- glycan array binding signal (z-score) [2]: 0.04
- glycan array binding signal (z-score) [3]: -0.112
- glycan array binding signal (z-score) [4]: -0.355
- glycan array binding signal (z-score) [5]: -0.19
- glycan array binding signal (z-score) [6]: 3.04
- glycan array binding signal (z-score) (Gal(a1-3)Gal(b1-3)GlcNAc): -0.256
- glycan array binding signal (z-score) (Gal(a1-3)Gal(b1-4)Glc): -0.196
- glycan array binding signal (z-score) [7]: 0.762
- glycan array binding signal (z-score) [8]: 1.41
- glycan array binding signal (z-score) (Gal(a1-3)GalNAc): -0.254
- glycan array binding signal (z-score) [9]: 2.55
- glycan array binding signal (z-score) [10]: -0.374
- glycan array binding signal (z-score) [11]: -0.341
- glycan array binding signal (z-score) (Gal(b1-3)Gal(b1-4)GlcNAc): -0.316
- glycan array binding signal (z-score) (Gal(b1-3)GlcNAc): -0.186
- glycan array binding signal (z-score) [12]: -0.144
- glycan array binding signal (z-score) [13]: -0.581
- glycan array binding signal (z-score) [14]: 0.351
- glycan array binding signal (z-score) (Gal(b1-4)Glc6S): 0.533
- glycan array binding signal (z-score) [15]: -0.071
- glycan array binding signal (z-score) [16]: 6.16
- glycan array binding signal (z-score) [17]: 1.28
- glycan array binding signal (z-score) [18]: -0.287
- glycan array binding signal (z-score) [19]: 4.35
- glycan array binding signal (z-score) [20]: 12.3
